The structures appear in SMILES notation.

These results are taken from PMC5540273 (PLoS ONE, 2017).
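Also: KINOMEscan kinase panel screen.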

The test system of the assay is T1, PRKR.
T1 construct: gene EIF2AK2
The settings on record: concentration: 1 μM,replicates: in singlicate; n = 1.
Regarding `Cn1ccc2ncnc(Oc3ccc(NC(=O)Nc4ccnc(C(F)(F)F)c4)c(Cl)c3)c21`, the “%Inh” value worked out at 0%. As to `Cc1ccc(CC(=O)N2CCc3cc(-c4cn(C)c5ncnc(N)c45)ccc32)cc1` [GSK2634758], the “%Inh” value was 7%. The result for `CS(=O)(=O)c1cccc(CNc2nc(Nc3ccc4c(c3)[C@@H]3C[C@@H]4CNC3=O)ncc2C(F)(F)F)c1` reads 0%. As for `CNC(=O)c1ccccc1Nc1nc(Nc2cccc(CS(C)(=O)=O)c2)ncc1C.O=CO` [GSK1520489], the “%Inh” value is 28%.

With `Cn1ccc2ncnc(Oc3ccc(NC(=O)Nc4cccc(C(F)(F)F)c4)c(Cl)c3)c21`, the “%Inh” value is reported as 0%. As to `CN1CCN(CCNc2nc3cc(Oc4ccc(NC(=O)Nc5cc(C(F)(F)F)ccc5F)cc4)ccc3[nH]2)CC1.Cl.Cl` [GW768504], the “%Inh” value turned out to be 24%. The result for `O=C(NCC1CC1)c1ccc(-c2cc(C(=O)NC3CC3)ccc2F)cc1` [GW810445] reads 0%; that for `N#Cc1cccc(C(=O)NC2CCN(c3ccnc(Nc4ccc(F)cc4)n3)C2)c1` (stereo not drawn) [GSK1379708], 0%; that for `FC(F)(F)c1cc(Br)cc(Nc2nccc(-c3cnn4ncccc34)n2)c1` [GW810578], 0%.

As for `Cc1ccn2nc(-c3ccc(F)cc3)c(-c3ccncc3)c2c1.Cl` [GW457859], the “%Inh” value is 12%. Take `C[C@@H](Oc1cc(-n2cnc3cc(-c4cnn(C)c4)ccc32)sc1C(N)=O)c1ccccc1Cl` [GSK580432]: the “%Inh” value was determined as 0%. Regarding `Cn1ccc2ncnc(Oc3ccc(NC(=O)Nc4cncc(C(F)(F)F)c4)c(Cl)c3)c21`, the “%Inh” value turned out to be 0%.
